Data reported in PubChem BioAssay (EPA / NIEHS).
Inconclusive results are not listed. Activity calls are given as the source filed them. The calls were made as follows, unless noted: active = hit-call score of the fitted dose curve at least 0.9, where 1 is the maximum; inactive = score below 0.9.

Experiments:
[1] = CCTE_Mundy_HCI_Cortical_Synap_Neur_Matur_NeuriteLength: CCTE's Synaptogenesis and Neurite Maturation Assay in rat cortical cells for Neurite Length, Mundy Lab (AID 2284214)
Method in brief: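 Neurite length quantified by automated high-content imaging of MAP2, synaptophysin and Hoechst staining. Rat cortical cells received chemical from DIV 7 to DIV 12 […], glial growth arrested by AraC at DIV 5; DMSO baseline.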

[2] = CCTE_Mundy_HCI_Cortical_Synap_Neur_Matur_NeuriteSpotCountPerNeuron: CCTE's Synaptogenesis and Neurite Maturation Assay in rat cortical cells for Neurite Spot Count per Neuron Count, Mundy Lab (AID 2284215)
Method in brief: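 Rat primary cortical cultures given AraC at DIV 5, dosed from DIV 7 to DIV 12 with media change. Fixed, stained for MAP2, synaptophysin and Hoechst; neurite-associated synaptophysin puncta per neuron quantified by high-content imaging versus DMSO.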

[3] = CCTE_Mundy_HCI_Cortical_Synap_Neur_Matur_SynapseCount: CCTE's Synaptogenesis and Neurite Maturation Assay in rat cortical cells for Synapse Count, Mundy Lab (AID 2284218)
Method in brief: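 High-content imaging of synaptophysin puncta per MAP2-positive neuron (Hoechst nuclei) in rat cortical cells exposed DIV 7–12 after glial arrest with AraC at DIV 5; decrease relative to DMSO scored.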

[4] = CCTE_Mundy_HCI_Cortical_Synap_Neur_Matur_CellBodySpotCount: CCTE's Synaptogenesis and Neurite Maturation Assay in rat cortical cells for Cell Body Spot Count, Mundy Lab (AID 2284223)
Method in brief: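 Primary rat cortical cultures, AraC added at DIV 5; dosed DIV 7 through DIV 12 […]. Fixed, stained for MAP2 and synaptophysin with Hoechst; cell body-associated synaptophysin puncta per neuron counted by high-content imaging, loss vs DMSO.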

[5] = CCTE_Mundy_HCI_hNP1_Pro_ResponderAvgInten: CCTE's Proliferation Assay in human neuroprogenitor cells, Mundy Lab (AID 2284224; active = hit-call score of the fitted dose curve at least 0.9, where 1 is the maximum;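 also: human neural progenitor cells hNP1 derived from WA09 embryonic stem cells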)
Method in brief: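 Human neuroprogenitors (hNP1, WA09 lineage) receive test chemical after 40 to 44 hours of attachment. A four-hour BrdU pulse begins twenty hours later, followed by fixation and high content imaging; signal is referenced to DMSO controls.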

[6] = UKN2_HCS_IMR90_cell_viability: Viability Assessment in the University of Konstanz (UKN) Leist Lab Neural Crest Cell Migration Assay in human induced IMR90 Pluripotent Stem Cells (UKN2) (AID 2284233);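 also: viability of neural crest cells differentiated from IMR90 iPSC measured by calcein-AM fluorescence imaging; cells exposed to compound for 24 h after a 24 h migration phase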
Method in brief: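 cMINC format, iPSC-derived neural crest (IMR90); 24 h migration (EGF/FGF, N2-S), then 24 h toxicant. Calcein-AM/H-33342 stain 30 min; fluorescence intensity by HCS; DMSO-normalised, bidirectional fitting.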

[7] = CCTE_Mundy_HCI_Cortical_NOG_NeuronCount: CCTE's Neurite Outgrowth Assay in rat cortical cells for Neuron Count, Mundy Lab (AID 2284236; active = hit-call score of the fitted dose curve at least 0.9, where 1 is the maximum;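 also: neurons counted by imaging betaIII-tubulin and Hoechst stained cortical cells; cells exposed to compound for about 48 hours before fixation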)
Method in brief: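 Read-out: neuron number by high-content imaging of betaIII-tubulin (Alexa Fluor-488) and Hoechst-labelled rat primary cortical cells.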

[8] = CCTE_Mundy_HCI_Cortical_NOG_BPCount: CCTE's Neurite Outgrowth Assay in rat cortical cells for Branch Point Count, Mundy Lab (AID 2284237)
Method in brief: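 Measured 50.33 h after dosing, this morphology endpoint uses rat primary cortical cultures labelled for betaIII-tubulin. Branch points are quantified by high-content imaging, with DMSO as negative control and baseline.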

[9] = CCTE_Mundy_HCI_hNP1_Casp3_7: CCTE's Caspase-Glo 3/7 Assay in human neuroprogenitor cells for Apoptosis, Mundy Lab (AID 2284240)
Method in brief: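 Neuroepithelial-lineage stem cells from WA09 embryonic cells were treated with chemicals after 40–44 h of culture. Twenty-four hours later, caspase-3/7 activation was detected luminescently after a 30 min room-temperature reagent step, with DMSO as baseline.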

[10] = CCTE_Mundy_HCI_hNP1_CellTiter: CCTE's Cell Titer-Glo 2 Assay in human neuroprogenitor cells for Viability, Mundy Lab (AID 2284241; active = hit-call score of the fitted dose curve at least 0.9, where 1 is the maximum)
Method in brief: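 Measures ATP content in human neural progenitors derived from WA09 embryonic cells. Read-out at 26.5 hours after dosing, with DMSO serving as the negative control and baseline.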

[11] = CCTE_Mundy_HCI_Cortical_Synap_Neur_Matur_NeuronCount: CCTE's Synaptogenesis and Neurite Maturation Assay in rat cortical cells for Neuron Count, Mundy Lab (AID 2284242; active = hit-call score of the fitted dose curve at least 0.9, where 1 is the maximum)
Method in brief: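 Neuron counts come from automated high-content imaging of Hoechst nuclei and MAP2/synaptophysin immunostaining at DIV 12, with loss of signal judged against DMSO. Cultures of rat cortical cells had glial growth arrested by AraC at DIV 5; chemical exposure began DIV 7.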

[12] = IUF_NPC2c_oligodendrocyte_migration_120hr: Leibniz Research Institute for Environmental Medicine (IUF) 120-hour Neural Progenitor Cell Migration Assay for Oligodendrocyte Migration (NPC2c) (AID 2284297);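 also: O4-positive oligodendrocyte migration distance divided by radial glia migration distance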
Method in brief: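 Human fetal neural progenitor spheres (0.3 mm) are plated on poly-D-lysine/laminin in N2 differentiation medium and exposed for 120 h, with half-medium renewal at day 3. Oligodendrocyte (O4+) migration distance comes from ICC imaging, normalised to radial glia migration.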

[13] = IUF_NPC2a_radial_glia_migration_120hr: Leibniz Research Institute for Environmental Medicine (IUF) 120-hour Neural Progenitor Cell Migration Assay for Radial Glia Migration (NPC2a) (AID 2284298)
Method in brief: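 Human fetal-cortex neural progenitor spheres (0.3 mm) plated on poly-D-lysine/laminin in N2 differentiation medium, exposed 120 h at 37C with half-medium renewal at day 3. Radial glia migration distance (um) measured from Hoechst-stained nuclei images; DMSO baseline.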

[14] = IUF_NPC2b_neuronal_migration_120hr: Leibniz Research Institute for Environmental Medicine (IUF) 120-hour Neural Progenitor Cell Migration Assay for Neuron Migration (NPC2b) (AID 2284300)
Method in brief: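 0.3 mm hNPC spheres on poly-D-lysine/laminin in N2 differentiation medium exposed 120 h, half-medium refresh day 3; 7 concentrations, DMSO max 0.1%. Neuron (TUBB3) distance from sphere core by ICC imaging, normalised to radial glia migration.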

[15] = IUF_NPC3_neuronal_differentiation_120hr: Leibniz Research Institute for Environmental Medicine (IUF) 120-hour Neuronal Differentiation Assay (NPC3) (AID 2284301)
Method in brief: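 Neuronal differentiation of primary human neural progenitors measured by high-content imaging: percent TUBB3+ of Hoechst+ nuclei within migrated area at 120 h, seven-point serial dilution plus solvent control, gain or loss relative to DMSO.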

[16] = IUF_NPC4_neurite_length_120hr: Leibniz Research Institute for Environmental Medicine (IUF) 120-hour Neuronal Morphology Assay for Neurite Length (NPC4) (AID 2284302)
Method in brief: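 Neurons from differentiating human fetal neural progenitor spheres are scored for average neurite length after five days of compound exposure. Fitting uses DMSO as negative control.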

[17] = IUF_NPC5_oligodendrocyte_differentiation_120hr: Leibniz Research Institute for Environmental Medicine (IUF) 120-hour Oligodendrocyte Differentiation Assay (NPC5) (AID 2284304; active = hit-call score of the fitted dose curve at least 0.9, where 1 is the maximum;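 also: primary human fetal neural progenitor spheres plated to migrate and differentiate; share of O4-positive cells among Hoechst nuclei found by CNN image analysis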)
Method in brief: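 Human fetal neural progenitor spheres (0.3 mm) plated on poly-D-lysine/laminin in N2 differentiation medium and exposed for 120 h at 7 concentrations, with half-medium renewal at day 3. O4-positive cells identified by CNN, expressed as percent of Hoechst nuclei.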

[18] = IUF_NPC4_neurite_area_120hr: Leibniz Research Institute for Environmental Medicine (IUF) 120-hour Neuronal Morphology Assay for Neurite Area (NPC4) (AID 2284305; active = hit-call score of the fitted dose curve at least 0.9, where 1 is the maximum)
Method in brief: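 Endpoint at 120 h: automated imaging of TUBB3/Hoechst-stained differentiating human neural progenitor spheres, neurite area per neuron from skeletonization. DMSO solvent control, not above 0.1%, set the baseline; medium was half-replaced on day 3.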

[19] = IUF_NPC2-5_cytotoxicity_72hr: Cytotoxicity Assessment at 72 hours in the Leibniz Research Institute for Environmental Medicine (IUF) Neural Progenitor Cell Migration and Differentiation Assay for Cytotoxicity (NPC2-5) (AID 2284306; active = hit-call score of the fitted dose curve at least 0.9, where 1 is the maximum;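 also: LDH release into supernatant measured by resorufin fluorescence marking membrane damage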)
Method in brief: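 Primary human neural progenitor spheres migrate and differentiate on laminin. Compound is present from the start of differentiation, with DMSO kept at or below 0.1%. At 72 h, supernatant LDH is quantified fluorometrically, with values fitted in the positive direction.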

[20] = IUF_NPC2-5_cytotoxicity_120hr: Cytotoxicity Assessment at 120 hours in the Leibniz Research Institute for Environmental Medicine (IUF) Neural Progenitor Cell Migration and Differentiation Assay (NPC2-5) (AID 2284307; active = hit-call score of the fitted dose curve at least 0.9, where 1 is the maximum)
Method in brief: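 Human fetal (GW 16-19) neural progenitor spheres (0.3 mm) plated on poly-D-lysine/laminin in N2 differentiation medium, exposed 120 h with half-medium renewal at day 3; 7 concentrations plus solvent control, DMSO ≤0.1%. LDH release in supernatant read by resorufin fluorescence.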

[21] = IUF_NPC2-5_cell_number_120hr: Cell Number Assessment at 120 hours in the Leibniz Research Institute for Environmental Medicine (IUF) Neural Progenitor Cell Migration and Differentiation Assay (NPC2-5) (AID 2284308);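 also: count of Hoechst-stained nuclei in migration zone around plated human neural progenitor spheres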
Method in brief: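 Human fetal neural progenitor spheres (0.3 mm) plated on poly-D-lysine/laminin in N2 differentiation medium, exposed five days across 7 concentrations with half-medium refresh at day 3. Hoechst-positive nuclei counted in migration area at 120 h, relative to DMSO.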

[22] = IUF_NPC2-5_viability_120hr: Viability Assessment at 120 hours in the Leibniz Research Institute for Environmental Medicine (IUF) Neural Progenitor Cell Migration and Differentiation Assay (NPC2-5) (AID 2284312)
Method in brief: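 Human fetal (GW 16-19) neural progenitor spheres of 0.3 mm were plated on poly-D-lysine/laminin in N2 differentiation medium and exposed from day 0 for 120 h, with half-medium refresh at day 3. Viability was read as alamar blue resazurin-to-resorufin fluorescence against DMSO.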

[23] = CCTE_Mundy_HCI_iCellGluta_NOG_NeuriteLength: CCTE's Neurite Outgrowth Assay in iCellGluta cells for Neurite Length, Mundy Lab (AID 2284318; active = hit-call score of the fitted dose curve at least 0.9, where 1 is the maximum)
Method in brief: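 Automated high-content imaging of betaIII-tubulin (Alexa Fluor-488) and Hoechst-stained cells gave neurite length, normalized to the DMSO baseline.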

[24] = IUF_NPC1_cytotoxicity_72hr: Cytotoxicity Assessment at 72 hours in the Leibniz Research Institute for Environmental Medicine (IUF) Neural Progenitor Cell Proliferation Assay (NPC1) (AID 2284332; active = hit-call score of the fitted dose curve at least 0.9, where 1 is the maximum;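 also: rising LDH signal means more cytotoxicity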)
Method in brief: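 Cytotoxicity by LDH membrane-integrity assay on medium supernatants, fluorescence via resazurin reduction, after 3-day single exposure of primary hNPC spheres at 37C, pH 7.2-7.6 with growth factors. Fitted upward against baseline.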

[25] = CCTE_Mundy_HCI_iCellGluta_NOG_NeuronCount: CCTE's Neurite Outgrowth Assay in iCellGluta cells for Neuron Count, Mundy Lab (AID 2284340; active = hit-call score of the fitted dose curve at least 0.9, where 1 is the maximum;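 also: cells fixed about 48 h after compound addition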)
Method in brief: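 Neuron count read by automated high-content imaging of Hoechst 33342 and betaIII-tubulin/Alexa Fluor-488 labelling in human iPSC glutamatergic neurons. Activity fitted relative to DMSO.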

[26] = CCTE_Mundy_HCI_iCellGluta_NOG_NeuriteCount: CCTE's Neurite Outgrowth Assay in iCellGluta cells for Neurite Count, Mundy Lab (AID 2284342; active = hit-call score of the fitted dose curve at least 0.9, where 1 is the maximum;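 also: chemical exposure about 48 hours starting 2 hours after plating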)

Measured: outcome

CCCCCC=C(C)C(CC)CCO (stereo unspecified)
inactive: all assays above
